{"source": "PubChem BioAssay (EPA / NIEHS)", "note": "Results filed as inconclusive are left out. The source made the active and inactive calls. Rule for the calls, unless noted: active = hit-call score of the fitted dose curve at least 0.9, where 1 is the maximum; inconclusive = response in the unintended direction; inactive = score below 0.9.", "data": [{"tested_on": "not listed separately", "test": "Tanguay_ZF_120hpf_SWIM_legacy: (Legacy) Oregon State University Tanguay Lab 120 Hour Post-fertilization zebrafish Assay for Swim Bladder Malformation (AID 2283654);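 note: swim bladder malformation in each larva scored yes or no under brightfield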", "conditions": "not given", "summary_of_the_method": "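Dechorionated wild-type Tropical 5D zebrafish embryos, one per well from 6 hpf, were statically exposed at 28C until 120 hpf in 0.64% DMSO. Swim bladder malformation scored as present/absent by brightfield microscopy; not scored in dead larvae.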", "values": [{"smiles": "CCCCCCCCCC[N+](C)(C)[O-]", "outcome": "inactive"}, {"smiles": "Cc1occc(=O)c1O", "outcome": "inactive"}, {"smiles": "Cc1c(C)c2c(c(C)c1O)CCC(C)(COc1ccc(CC3SC(=O)NC3=O)cc1)O2", "note": "(centres undefined)", "outcome": "inactive"}, {"smiles": "CC1(C)C(=O)NC(=O)N1CO", "outcome": "inactive"}, {"smiles": "CCC(C)N(C)C(=O)c1cc2ccccc2c(-c2ccccc2Cl)n1", "note": "(centres undefined)", "AC50": "18.5 µM (active)"}, {"smiles": "CN(C)CCCN1c2ccccc2Sc2ccc(Cl)cc21", "outcome": "inactive"}, {"smiles": "CCCCOC(=O)CCCCC(=O)OCCCC", "outcome": "inactive"}, {"smiles": "CC(C)NCC(O)c1ccc(O)c(O)c1", "note": "(centres undefined)", "outcome": "inactive"}, {"smiles": "O=C(NS(=O)(=O)/C=C/c1cccs1)c1ccc(F)cc1Br", "outcome": "inactive"}, {"smiles": "CN(C)C(=O)NC1(c2ccccc2)CCN(CCC[C@]2(c3ccc(Cl)c(Cl)c3)CCCN(C(=O)c3ccccc3)C2)CC1", "outcome": "inactive"}]}, {"tested_on": "not listed separately", "test": "Tanguay_ZF_120hpf_TRUN_legacy: (Legacy) Oregon State University Tanguay Lab 120 Hour Post-fertilization zebrafish Assay for Truncated Body (AID 2283655)", "conditions": "not given", "summary_of_the_method": "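Tropical 5D wild-type embryos, dechorionated with pronase at 4 hpf, were placed singly in wells at 6 hpf and statically exposed at 28C until 120 hpf, final DMSO 0.64%. Truncated body was scored present/absent by brightfield microscopy.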", "values": [{"smiles": "CC(=O)OC1CC(C)OC(C)O1", "note": "(centres undefined)", "outcome": "inactive"}, {"smiles": "CCCCC(CC)CO", "note": "(centres undefined)", "outcome": "inactive"}, {"smiles": "C#CC(O)C(CC)CCCC", "note": "(centres undefined)", "outcome": "inactive"}, {"smiles": "O=C1c2c(O)cccc2Cc2cccc(O)c21", "outcome": "inactive"}, {"smiles": "Nc1nc(Cl)nc2c1ncn2[C@H]1C[C@H](O)[C@@H](CO)O1", "outcome": "inactive"}, {"smiles": "OCC(CO)n1cnc(-c2ccc(F)cc2)c1-c1ccnc(Oc2ccccc2)n1", "outcome": "inactive"}, {"smiles": "CCCCCCCCCCCCCCOS(=O)(=O)O", "AC50": "31.3 µM (active)"}, {"smiles": "CC(C)COC(=O)CCCCC(=O)OCC(C)C", "outcome": "inactive"}, {"smiles": "O=C(O)c1cccnc1", "outcome": "inactive"}, {"smiles": "Cc1cc(Cc2ccc(N)c(C)c2)ccc1N", "outcome": "inactive"}, {"smiles": "OCC(O)CO", "outcome": "inactive"}, {"smiles": "S=c1[nH]c2ccccc2s1", "AC50": "11.4 µM (active)"}, {"smiles": "CC(=O)[C@@]1(O)CC[C@H]2[C@@H]3CCC4=CC(=O)CC[C@]4(C)[C@H]3CC[C@@]21C", "outcome": "inactive"}, {"smiles": "c1ccc2occc2c1", "outcome": "inactive"}, {"smiles": "Nc1nc(=S)c2[nH]cnc2[nH]1", "outcome": "inactive"}, {"smiles": "O=C1NC(=O)C(c2ccccc2)(c2ccccc2)N1", "outcome": "inactive"}, {"smiles": "O=C(O)CN(CC(=O)O)CC(=O)O", "outcome": "inactive"}, {"smiles": "CCCCCCC(CCCCCCCCCCC(=O)OCC(COC(C)=O)OC(C)=O)OC(C)=O", "note": "(centres undefined)", "outcome": "inactive"}, {"smiles": "CCN(CC)CCOc1ccc(C(=C(Cl)c2ccccc2)c2ccccc2)cc1", "outcome": "inactive"}, {"smiles": "CCCCCCCCCC[N+](C)(C)[O-]", "outcome": "inactive"}, {"smiles": "Cc1occc(=O)c1O", "outcome": "inactive"}, {"smiles": "Cc1c(C)c2c(c(C)c1O)CCC(C)(COc1ccc(CC3SC(=O)NC3=O)cc1)O2", "note": "(centres undefined)", "outcome": "inactive"}, {"smiles": "CC1(C)C(=O)NC(=O)N1CO", "outcome": "inactive"}, {"smiles": "CCC(C)N(C)C(=O)c1cc2ccccc2c(-c2ccccc2Cl)n1", "note": "(centres undefined)", "outcome": "inactive"}, {"smiles": "CN(C)CCCN1c2ccccc2Sc2ccc(Cl)cc21", "outcome": "inactive"}, {"smiles": "CCCCOC(=O)CCCCC(=O)OCCCC", "outcome": "inactive"}, {"smiles": "CC(C)NCC(O)c1ccc(O)c(O)c1", "note": "(centres undefined)", "outcome": "inactive"}, {"smiles": "O=C(NS(=O)(=O)/C=C/c1cccs1)c1ccc(F)cc1Br", "outcome": "inactive"}, {"smiles": "CN(C)C(=O)NC1(c2ccccc2)CCN(CCC[C@]2(c3ccc(Cl)c(Cl)c3)CCCN(C(=O)c3ccccc3)C2)CC1", "outcome": "inactive"}]}, {"tested_on": "not listed separately", "test": "Tanguay_ZF_120hpf_NC_legacy: (Legacy) Oregon State University Tanguay Lab 120 Hour Post-fertilization zebrafish Assay for Notochord and Tail Malformation (AID 2283656)", "conditions": "not given", "summary_of_the_method": "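Dechorionated Tropical 5D wild-type zebrafish embryos, one per well from 6 hpf, statically exposed to 120 hpf at 28C in 0.64% DMSO final. Notochord distortion scored present/absent by brightfield; dead embryos excluded.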", "values": [{"smiles": "CC(=O)OC1CC(C)OC(C)O1", "note": "(centres undefined)", "outcome": "inactive"}, {"smiles": "C#CC(O)C(CC)CCCC", "note": "(centres undefined)", "outcome": "inactive"}, {"smiles": "O=C1c2c(O)cccc2Cc2cccc(O)c21", "outcome": "inactive"}, {"smiles": "Nc1nc(Cl)nc2c1ncn2[C@H]1C[C@H](O)[C@@H](CO)O1", "outcome": "inactive"}, {"smiles": "OCC(CO)n1cnc(-c2ccc(F)cc2)c1-c1ccnc(Oc2ccccc2)n1", "outcome": "inactive"}, {"smiles": "CCCCCCCCCCCCCCOS(=O)(=O)O", "outcome": "inactive"}, {"smiles": "CC(C)COC(=O)CCCCC(=O)OCC(C)C", "outcome": "inactive"}, {"smiles": "O=C(O)c1cccnc1", "outcome": "inactive"}, {"smiles": "Cc1cc(Cc2ccc(N)c(C)c2)ccc1N", "outcome": "inactive"}, {"smiles": "OCC(O)CO", "outcome": "inactive"}, {"smiles": "S=c1[nH]c2ccccc2s1", "AC50": "51.8 µM (active)"}, {"smiles": "CC(=O)[C@@]1(O)CC[C@H]2[C@@H]3CCC4=CC(=O)CC[C@]4(C)[C@H]3CC[C@@]21C", "outcome": "inactive"}, {"smiles": "c1ccc2occc2c1", "outcome": "inactive"}, {"smiles": "Nc1nc(=S)c2[nH]cnc2[nH]1", "outcome": "inactive"}, {"smiles": "O=C1NC(=O)C(c2ccccc2)(c2ccccc2)N1", "outcome": "inactive"}, {"smiles": "O=C(O)CN(CC(=O)O)CC(=O)O", "outcome": "inactive"}, {"smiles": "CCN(CC)CCOc1ccc(C(=C(Cl)c2ccccc2)c2ccccc2)cc1", "outcome": "inactive"}, {"smiles": "CCCCCCCCCC[N+](C)(C)[O-]", "outcome": "inactive"}, {"smiles": "Cc1c(C)c2c(c(C)c1O)CCC(C)(COc1ccc(CC3SC(=O)NC3=O)cc1)O2", "note": "(centres undefined)", "outcome": "inactive"}, {"smiles": "CC1(C)C(=O)NC(=O)N1CO", "outcome": "inactive"}, {"smiles": "CCCCOC(=O)CCCCC(=O)OCCCC", "outcome": "inactive"}, {"smiles": "CC(C)NCC(O)c1ccc(O)c(O)c1", "note": "(centres undefined)", "outcome": "inactive"}, {"smiles": "O=C(NS(=O)(=O)/C=C/c1cccs1)c1ccc(F)cc1Br", "outcome": "inactive"}, {"smiles": "CN(C)C(=O)NC1(c2ccccc2)CCN(CCC[C@]2(c3ccc(Cl)c(Cl)c3)CCCN(C(=O)c3ccccc3)C2)CC1", "outcome": "inactive"}]}, {"read-out": "solute carrier (SLC10A1), SLC10A1 (gene 6554)", "test": "LTEA_HepaRG_SLC10A1: Life Technologies and Expression Analysis (LTEA) Assay for solute carrier (SLC10A1) using HepaRG (AID 2283657; active = hit-call score of the fitted dose curve at least 0.9, where 1 is the maximum; inactive = score below 0.9)", "conditions": "mRNA level, 48 h; actives raise or lower the signal", "summary_of_the_method": "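HepaRG cells (single lot) exposed 48 h in serum-free induction medium, 8-point half-log series from 100 uM top in 0.5% DMSO, duplicate. SLC10A1 mRNA by qRT-PCR normalised to ACTB, GAPDH, POLR2A; bidirectional fit versus DMSO.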", "values": [{"smiles": "CCCCC(CC)CO", "note": "(centres undefined)", "outcome": "inactive"}, {"smiles": "CCCCCCC(CCCCCCCCCCC(=O)OCC(COC(C)=O)OC(C)=O)OC(C)=O", "note": "(centres undefined)", "outcome": "inactive"}, {"smiles": "CCCCCCCCCC[N+](C)(C)[O-]", "outcome": "inactive"}, {"smiles": "Cc1occc(=O)c1O", "outcome": "inactive"}, {"smiles": "CCC(C)N(C)C(=O)c1cc2ccccc2c(-c2ccccc2Cl)n1", "note": "(centres undefined)", "AC50": "37.7 µM (active)"}, {"smiles": "CN(C)CCCN1c2ccccc2Sc2ccc(Cl)cc21", "AC50": "21 µM (active)"}]}]}
